Assay outcomes as filed in PubChem BioAssay.
The list is not random: actives were taken first. Their share in the collection is about 5.7%.
HT1080NT lethal: kills 2HG-producing HT-1080-NT fibrosarcoma cells; actives 1.6% (n = 360,000); HT-1080-NT fibrosarcoma viability, CellTiter-Glo ATP luminescence, 48 h; Potency, µM (top dose mostly 46.1 µM), actives largely listed as cytotoxic;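 also: NT is the 2HG producing partner of a matched IDH1 knockdown line; nearly all actives have a fitted effect of over 55% in size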
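Toxicity toward the 2HG-producing NT line was scored as %Activity, normalised to DMSO and no-cell wells, from CellTiter-Glo luminescence after 48 hours' treatment.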
HT1080 IDH1KD tx: kills HT-1080 cells with IDH1 knockdown; Potency, µM (titrated, usually from 46.1 µM), hits mostly cytotoxic; AID 686971; HT-1080 IDH1 knockdown viability, ATP luminescence, 48 h; actives 2% (n = 360,000)
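Viability of IDH1-knockdown HT-1080 fibrosarcoma cells was assessed by CellTiter-Glo after 48 h at 37 °C with titrated compound; concentration-effect curves were classified by fit quality and response size.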
KB-V1 MDR tox: KB-V1 MDR subline cytotoxicity; actives 3.4% (n = 400,000); Potency, µM (top dose mostly 46.1 µM), actives largely listed as cytotoxic; KB-V1 MDR cells viability, CellTiter-Glo, 72 h; AID 1347076; also: nearly all actives have a fitted effect of over 60% in size
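KB-V1, DMEM (no phenol red) + 10% FBS; cpd pin-transferred, titration series; 72 h, 37 degrees C; CellTiter-Glo, luminescence. Data normalized, curve-fit.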
KB-3-1 cytotox: kills parental KB-3-1 adenocarcinoma cells; KB-3-1 viability, CellTiter-Glo ATP luminescence, 72 h; Potency, µM (series often up to 46.1 µM), hits mostly cytotoxic; actives 1.4% (n = 400,000); also: nearly all actives have a fitted effect of over 60% in size
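Using CellTiter-Glo luminescence, growth of non-resistant KB-3-1 adenocarcinoma cells is assessed 72 h after pin-tool compound addition at 37 °C. Normalized responses across the concentration series yield fitted curves.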
Of the large screens only hits and unclear results are named; the others gave an inactive call. Calls follow the shape of the dose curve; as a rule, active = well fitted curve in the direction sought with a large enough effect; inconclusive = small, poorly fitted or top-dose-only effect, or another doubt; inactive = no such curve, though single readings can be large; an effect the other way counts as inactive or inconclusive.

CN(CC(=O)Nc1ccccc1Br)C(=O)c1ccccc1OCc1ccc(Cl)cc1	KB-V1 MDR tox 5.8µM, KB-3-1 cytotox inconclusive
Cc1cccc(N(CC(=O)NC(C)c2ccccc2)S(=O)(=O)c2ccccc2)c1C (configuration not stated)	KB-V1 MDR tox inconclusive, KB-3-1 cytotox 18µM (no result: HT1080NT lethal, HT1080 IDH1KD tx)
O=C(CCCn1c(=S)[nH]c2ccc(Br)cc2c1=O)N1CCN(c2ccccn2)CC1	KB-V1 MDR tox 2.9µM
COc1ccc(-c2cc(C(F)(F)F)nc(N3CCN(C)CC3)n2)cc1OC	HT1080NT lethal inconclusive, HT1080 IDH1KD tx inconclusive, KB-V1 MDR tox 16µM, KB-3-1 cytotox inconclusive
Cc1ccc(NC(=O)Cn2c(=O)n(Cc3ccccc3)c(=O)c3c(C)c(C(=O)N(C)C)sc32)c(C)c1	none (no result: HT1080NT lethal, HT1080 IDH1KD tx)
CN(C)S(=O)(=O)c1ccc(C(=O)OCC(=O)NCc2ccco2)cc1	none
Cc1c(O)cc2c(c1O)C(=O)CC(c1ccccc1)O2 (configuration not stated)	HT1080NT lethal inconclusive, HT1080 IDH1KD tx 23.1µM, KB-3-1 cytotox inconclusive
Cc1ccc(C)c(S(=O)(=O)N2CCN(C(=O)c3cc(-c4cccs4)nn3-c3ccccc3)CC2)c1	KB-V1 MDR tox 6.51µM, KB-3-1 cytotox inconclusive
Cc1c(O)ccc2c3c(c(=O)oc12)CCCC3	KB-V1 MDR tox 16µM, KB-3-1 cytotox inconclusive
CCOc1ccc(CCNC(=O)Cn2nc(CC)n3c(cc4c(OC)cccc43)c2=O)cc1OCC	none (no result: HT1080NT lethal, HT1080 IDH1KD tx)
COc1ccc(-c2nc(C#N)c(N3CCc4ccccc4C3)o2)cc1OC	HT1080NT lethal inconclusive, KB-V1 MDR tox 2.06µM
CCCc1ccc(O)c(N=Cc2cc(Br)cc(OCC)c2O)c1	HT1080NT lethal inconclusive, HT1080 IDH1KD tx 23.1µM
Fc1ccc(CNc2nc3c(-c4ccc(F)cc4)nnn3c3ccccc23)cc1	none (no result: HT1080NT lethal, HT1080 IDH1KD tx)
COc1ccc(CCNC(=O)c2ccc3c(c2)c(C)c(C)n3Cc2ccc(F)cc2)c(OC)c1OC	none (no result: HT1080NT lethal, HT1080 IDH1KD tx)
COc1ccc(NC2=Nc3cccc4cccc2c34)cc1OC	KB-V1 MDR tox inconclusive
O=C(CSc1nnc(-c2ccc(O)cc2)n1Cc1ccco1)c1cccs1	none
Cc1ccc(C(C[N+](=O)[O-])n2nc(C)cc2C)cc1 (configuration not stated)	none
CCOC(=O)c1c(NC(=O)CSc2nnnn2C)sc(C)c1-c1ccc(C)cc1	HT1080NT lethal inconclusive, HT1080 IDH1KD tx 8.9µM, KB-V1 MDR tox 13µM, KB-3-1 cytotox inconclusive
CCn1c2ccccc2c2cc(NC(=O)N3CCOCC3)ccc21	none
CCOc1ccc(NCc2nnc(SCc3ccccc3Cl)n2-c2ccccc2)cc1	HT1080NT lethal inconclusive, HT1080 IDH1KD tx inconclusive, KB-V1 MDR tox 21µM
COc1ccc(CNC(=O)c2cc3cccc4c3n2CC(C)S4)cc1OC (configuration not stated)	none (no result: HT1080NT lethal, HT1080 IDH1KD tx)
COc1ccc(C(=O)NN(C)c2nc(C(F)(F)F)nc3ccccc23)cc1	HT1080NT lethal inconclusive, HT1080 IDH1KD tx 0.0065µM, KB-V1 MDR tox 0.731µM, KB-3-1 cytotox 0.82µM
CCC(O)(c1ccc(OC)cc1)C(CN1CCOCC1)c1ccccc1 (configuration not stated)	none
COc1ccc(C(=O)N2CCCC(CCC(=O)N3CCN(c4ccccn4)CC3)C2)cc1 (configuration not stated)	KB-V1 MDR tox 13µM
c1cc2c(cc1Cc1cncc(Cc3ccc4c(c3)OCO4)c1)OCO2	none (no result: HT1080NT lethal, HT1080 IDH1KD tx)
Cc1ccc(/C=C(/C#N)C(=O)NC(C)c2ccccc2)o1 (configuration not stated)	KB-V1 MDR tox 18µM
Cc1cn(C)c(CC(=O)NCc2ccccc2Cl)c1C(=O)O	none (no result: HT1080NT lethal, HT1080 IDH1KD tx)
CC(C)c1ccc(N2C(=O)CSC23C(=O)N(Cc2cccc(F)c2)c2ccccc23)cc1 (configuration not stated)	KB-V1 MDR tox 13µM, KB-3-1 cytotox 21µM (no result: HT1080NT lethal, HT1080 IDH1KD tx)
CCC(C)CN1C(=O)CSCC1(C)C(=O)NC(C)C (configuration not stated)	none
Cc1ccc(S(=O)(=O)N2CCN(C(=O)CSC3CCCC3)CC2)c(C)c1	KB-V1 MDR tox 4.11µM
CCOC(=O)c1ccc(Cl)c(NC(=O)c2ccc(-c3ccccc3)cc2)c1	KB-3-1 cytotox inconclusive
O=C(c1ccc(F)cc1)C(CN1CCOCC1)c1ccccc1 (configuration not stated)	HT1080 IDH1KD tx 5.17µM, KB-V1 MDR tox inconclusive, KB-3-1 cytotox inconclusive
Cc1ccc(-n2nc(-c3ccc(F)cc3)c3cnc4cc5c(cc4c32)OCO5)cc1C	none (no result: HT1080NT lethal, HT1080 IDH1KD tx)
CN(c1ccc(F)cc1)S(=O)(=O)c1ccc(Cl)c(C(=O)NCC2(N3CCOCC3)CCCCC2)c1	KB-V1 MDR tox 18µM
N#Cc1c(NC(=O)CSc2nnc(-c3ccncc3)n2CC2CCCO2)sc2c1CCCC2 (configuration not stated)	none
O=S1(=O)CCO[C@H]2CCCC[C@@H]2N1Cc1ccccc1	none (no result: HT1080NT lethal, HT1080 IDH1KD tx)
Cc1ccsc1-c1cc2nc(NCCCN(C)C)n(C)c(=O)c2s1	HT1080NT lethal 5.8µM, HT1080 IDH1KD tx inconclusive
CCN1CCN(C(c2ccc(SC)cc2)c2c(O)cc(C)n(CCOC)c2=O)CC1 (configuration not stated)	none (no result: HT1080NT lethal, HT1080 IDH1KD tx)
CC1=NN(C(=O)c2ccc(Cn3nc(C)cc3C)o2)C(O)(C(F)(F)F)C1 (configuration not stated)	HT1080NT lethal 7.08µM, HT1080 IDH1KD tx 6.31µM
O=C(NC(=S)Nc1ccc(N2CCCCC2)cc1)c1ccco1	HT1080NT lethal 7.1µM, HT1080 IDH1KD tx 14µM, KB-V1 MDR tox 8.2µM
CCOC(=O)C1CCCN(C(=O)c2cc3c(C)nc4ccccc4c3o2)C1 (configuration not stated)	KB-V1 MDR tox 13µM
COCCc1nn2c(=O)cc(COC(=O)COc3ccccc3C)nc2s1	none (no result: HT1080NT lethal, HT1080 IDH1KD tx)
COc1ccc2c(c1)C(=O)C(=O)N2CCS(=O)(=O)c1ccccc1	KB-3-1 cytotox inconclusive
CCN(C(=O)c1ccc(NC(C)=O)cc1)c1ccccc1C	none
Nc1cccc2c1C(=O)N(C(=O)/C=C/c1cccc(F)c1)C2=O	HT1080NT lethal 18µM, HT1080 IDH1KD tx 16µM, KB-V1 MDR tox inconclusive, KB-3-1 cytotox inconclusive
Cc1ccc(CCNC(=O)C(CC(C)C)NS(=O)(=O)c2ccc3c(c2)oc(=O)n3C)cc1 (configuration not stated)	none (no result: HT1080NT lethal, HT1080 IDH1KD tx)
COc1ccc(C(CC(=O)Nc2ccc(Cl)cc2F)NC(=O)C(F)(F)F)cc1 (configuration not stated)	HT1080NT lethal inconclusive, HT1080 IDH1KD tx inconclusive, KB-V1 MDR tox 8.2µM
COc1ccc(Cn2ccc3nc(C)c(C(=O)NCc4ccc(SC)cc4)cc3c2=O)cc1	none (no result: HT1080NT lethal, HT1080 IDH1KD tx)
COc1ccccc1CN(Cc1cc2cc(C)ccc2[nH]c1=O)Cc1nnnn1CC1CCCO1 (configuration not stated)	KB-V1 MDR tox 20.6µM
Cc1cccc(N(CC(=O)Nc2ccccc2C(F)(F)F)S(=O)(=O)c2ccccc2)c1C	none (no result: HT1080NT lethal, HT1080 IDH1KD tx)
COc1ccc(-c2cc(C(F)(F)F)nc(N3CCCCCC3)n2)cc1	none
CCc1c(N)nc(N)nc1Nc1ccccc1Cl	HT1080NT lethal inconclusive, KB-V1 MDR tox inconclusive
Cc1cc2c(c3oc(=O)c4ccccc4c13)CN(Cc1ccc(F)cc1)CO2	none (no result: HT1080NT lethal, HT1080 IDH1KD tx)
